Laboratory results: PubChem BioAssay (Tox21)
Values without a mark were called inactive. Calls follow the shape of the full dose curve.

assay: G protein-coupled receptor (GPCR) small molecule agonists, calcium flux assay: HEK293 wild type cell line counter screen (AID 1920065); details: HEK293 WT calcium flux, fluorescence, agonist mode; series mostly up to 57.6 µM; activation: at the top concentration
Description: U.S. Tox21 Program National Center for Advancing Translational Sciences [NCATS] Division of Preclinical Innovation [DPI] U.S. Environmental Protection Agency [EPA] National Institutes of Environmental Health Sciences [NIEHS] National Toxicology Program [NTP] U.S. Food and Drug Administration [FDA] Assay overview: The increased intracellular calcium release that occurred upon G protein-coupled receptor (GPCR) activation led to the frequent use of calcium flux assays to detect GPCR activation. For the purpose of studying and screening compounds that may activate GPCR, receptor-overexpressing models were typically generated using Hek293 wild-type (WT) cells. In order to eliminate the compounds that may have induced calcium release for non-specific activation, a counter-assay utilizing calcium flux on Hek293 WT cells was performed. The data were formulated in order to serve as a control for any calcium flux detection utilizing Hek293 cells with either GPCR overexpression or gene modification. The procurement of Hek293 WT cells from ATCC. Fluorescence intensity can be utilized to determine the activation of the compound in a calcium flux assay. As a counter control, this cell line was utilized to screen the Tox21 10K compound library.
Assay Protocol Summary: Hek293 cells were dispensed at 1500cells/4uL/well in 1536-well black wall/clear bottom plates using a multidrop dispenser. After the assay plates were incubated at a 37 C/5% CO2 incubator for 18 hours, 4 uL of Calcium Dye Solution was added to each well. The plates were incubated at 37 C for 1 hour. For agonist mode, 23 nL of compounds dissolved in DMSO, positive control (ATP) or DMSO only was transferred to the assay plate by a pin tool station. The fluorescence intensity in the plates was measured using FDSS 7000EX kinetic plate reader with a filter set of Ex/Em=480/540 for 3 min at 1 sec intervals. Each test compound was measured at 15 concentrations and in triplicates.
% is scaled to controls: 0 for no effect and ±100 for the full control effect.

SMILES	activation
O=C(CCCN1CCN(c2ccccn2)CC1)c1ccc(F)cc1	-1.02% [at 26.5 µM]
CCOC(=O)C1=C(C)NC(C)=C(C(=O)OC)C1c1cccc(Cl)c1Cl (stereo not given)	-0.533% [at 26.5 µM]
COC(=O)c1ccc(I)cc1S(=O)(=O)NC(=O)Nc1nc(C)nc(OC)n1	0.308%
CN1C(=O)N(c2ccccc2Br)Cc2cnc(Nc3ccc4c(c3)OCC(CO)O4)nc21 (stereo not given)	-0.144%
NC(=O)CC[C@@H](N)C(=O)O	0.358% [at 26.5 µM]
CC(C)(C)NC[C@H](O)COc1cccc2c1CCCC2=O	0.737% [at 26.5 µM]
CC(NC(CCc1ccccc1)C(=O)O)C(=O)N1C(=O)N(C)CC1C(=O)O (stereo not given)	-1.25% [at 26.5 µM]
C[Si](C)(CCCN)O[Si](C)(C)CCCN	0.27%
O=C(OCc1ccccc1)C(=O)OCc1ccccc1	-0.31%
COc1ccccc1OC(=O)Oc1ccccc1OC	-0.308% [at 26.5 µM]
C[C@H]1O[C@@H](n2cc(F)c(=O)[nH]c2=O)[C@H](O)[C@@H]1O	-0.0761% [at 26.5 µM]
Nc1nc(N)nc(-c2cc(Cl)ccc2Cl)n1	0.483% [at 26.5 µM]
C/C=C/C=C/CCCCCCCO	-0.268%
O=S(=O)(c1ccccc1)c1ccc(Cl)cc1	-2.11%
Cc1cccc(C)c1OCC(C)N (stereo not given)	0.331% [at 26.5 µM]
COc1ccc2c(c1OC)C(=O)O[C@@H]2[C@H]1c2c(cc3c(c2OC)OCO3)CCN1C	-1.37% [at 26.5 µM]
C[C@@H]1[C@H](O)[C@@H](C)/C=C/C=C\C=C\C=C\C=C\C=C\C=C\[C@H](O[C@@H]2O[C@H](C)[C@@H](O)[C@H](N)[C@@H]2O)C[C@@H]2O[C@](O)(C[C@@H](O)C[C@@H](O)[C@H](O)CC[C@@H](O)C[C@@H](O)CC(=O)O[C@H]1C)C[C@H](O)[C@H]2C(=O)O (stereo in doubt)	2.37%
CCCCOC(=O)C(C)Oc1ccc(Oc2ccc(C(F)(F)F)cn2)cc1 (stereo not given)	1.37%
Cc1ccc(C(=O)Oc2ccc(C(O)CNC(C)(C)C)cc2OC(=O)c2ccc(C)cc2)cc1 (stereo not given)	1.72% [at 26.5 µM]
Cc1cc(O)ccc1N	1.43%

SMILES	activation
NNc1nc(-c2ccc([N+](=O)[O-])cc2)cs1	-0.472%
CCOc1nc(F)cc2nc(S(=O)(=O)Nc3c(Cl)cccc3C(=O)OC)nn12	1.53%
N#CSCC(=O)O	0.0811% [at 26.5 µM]
C1COC(NC(C2CC2)C2CC2)=N1	-0.0314% [at 26.5 µM]
CN(C)CCN1CCOCC1	-2.33%
CS(=O)(=O)c1ccc(-c2cn3ccccc3n2)cc1	1.45% [at 26.5 µM]
CC1=C(C)C(=O)C(C(CCCCCC(=O)O)c2ccccc2)=C(C)C1=O (stereo not given)	1.03% [at 26.5 µM]
CN(C)CCn1nnnc1SCC1=C(C(=O)O)N2C(=O)[C@@H](NC(=O)Cc3csc(N)n3)[C@H]2SC1	-0.0136% [at 26.5 µM]
CCCCCCCCCCOC(C)=O	0.775%
C=CCn1c(=O)n(CC=C)c(=O)n(CC=C)c1=O	-0.156%
O=C(O)c1ccc(Cl)c(Cl)c1	-0.0139%
C[C@H](O)C(=O)Nc1c(I)c(C(=O)NC(CO)CO)c(I)c(C(=O)NC(CO)CO)c1I	-0.596% [at 26.5 µM]
O=S(O)(O)=S	0.868% [at 5.23 µM]
CC(=O)N(CC(=O)N(C)C)c1ccccc1	0.247% [at 26.5 µM]
CCNC(=O)N1CCN(CCCC(c2ccc(F)cc2)c2ccc(F)cc2)CC1	-0.606% [at 26.5 µM]
CCCCCCCCCCCCCCCCCl	0.033% [at 11.8 µM]
C/C(=N/NC(=O)c1ccncc1)C(=O)O	-0.633% [at 26.5 µM]
FC(F)(F)C(F)(F)C(F)(F)C(F)(F)C(F)(F)C(F)(F)C(F)(F)C(F)(F)C(F)(F)C(F)(F)F	-1.63% [at 5.23 µM]
NCCS	0.646% [at 26.5 µM]
CCNC(=O)C1CC(C)CCC1C(C)C (stereo not given)	-1.42%
